Consider three compounds from ChEMBL document CHEMBL3988442, “University of Dundee, Small-Polar-MMV Screening Library” (2021).

For some of these results: Entries with a potency or affinity are not part of this list. Where only a bound is given, the exact number is not on record here.

Assay [1] addresses T1, Methionyl-tRNA synthetase, putative (Leishmania donovani (strain BPK282A1)) (UniProt E9BF75).
T1 sequence (whole entry): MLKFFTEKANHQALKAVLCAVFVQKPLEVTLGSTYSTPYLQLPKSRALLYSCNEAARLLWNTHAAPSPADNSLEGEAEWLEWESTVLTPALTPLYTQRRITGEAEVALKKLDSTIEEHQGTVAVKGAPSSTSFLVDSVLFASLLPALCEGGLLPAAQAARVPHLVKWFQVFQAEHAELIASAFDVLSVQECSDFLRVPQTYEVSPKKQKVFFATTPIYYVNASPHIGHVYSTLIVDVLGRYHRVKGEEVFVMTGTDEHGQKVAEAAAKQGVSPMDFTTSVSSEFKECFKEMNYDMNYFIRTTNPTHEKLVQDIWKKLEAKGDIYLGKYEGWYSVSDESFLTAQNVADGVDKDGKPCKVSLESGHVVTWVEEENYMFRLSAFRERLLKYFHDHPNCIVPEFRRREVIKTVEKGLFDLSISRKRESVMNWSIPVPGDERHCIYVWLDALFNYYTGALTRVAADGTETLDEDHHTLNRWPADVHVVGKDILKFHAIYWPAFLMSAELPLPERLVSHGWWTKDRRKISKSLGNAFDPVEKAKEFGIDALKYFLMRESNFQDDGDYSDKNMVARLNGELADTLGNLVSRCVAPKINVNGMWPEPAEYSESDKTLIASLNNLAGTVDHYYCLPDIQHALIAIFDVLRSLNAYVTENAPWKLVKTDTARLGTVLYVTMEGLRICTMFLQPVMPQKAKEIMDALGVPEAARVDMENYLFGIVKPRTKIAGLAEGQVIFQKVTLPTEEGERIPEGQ
Nature of the assay: Leishmania donovani Methionine tRNA synthetase (LdMetRS):v7. Dose response assay. The class given is functional. More on the design: conc 80 nM, time 150 minutes.

Assay [2] deals with Protein translocase subunit SecA (Escherichia coli (strain K12)) (UniProt P10408). Nature of the assay: Assay to Identify E. coli SecA ATPase Inhibitors. It is filed as functional. Also on record: scale not given: direction of the effect not stated beside the values. The following applies: 30 µM.
Protein translocase subunit SecA (Escherichia coli (strain K12)), sequence (P10408 whole entry): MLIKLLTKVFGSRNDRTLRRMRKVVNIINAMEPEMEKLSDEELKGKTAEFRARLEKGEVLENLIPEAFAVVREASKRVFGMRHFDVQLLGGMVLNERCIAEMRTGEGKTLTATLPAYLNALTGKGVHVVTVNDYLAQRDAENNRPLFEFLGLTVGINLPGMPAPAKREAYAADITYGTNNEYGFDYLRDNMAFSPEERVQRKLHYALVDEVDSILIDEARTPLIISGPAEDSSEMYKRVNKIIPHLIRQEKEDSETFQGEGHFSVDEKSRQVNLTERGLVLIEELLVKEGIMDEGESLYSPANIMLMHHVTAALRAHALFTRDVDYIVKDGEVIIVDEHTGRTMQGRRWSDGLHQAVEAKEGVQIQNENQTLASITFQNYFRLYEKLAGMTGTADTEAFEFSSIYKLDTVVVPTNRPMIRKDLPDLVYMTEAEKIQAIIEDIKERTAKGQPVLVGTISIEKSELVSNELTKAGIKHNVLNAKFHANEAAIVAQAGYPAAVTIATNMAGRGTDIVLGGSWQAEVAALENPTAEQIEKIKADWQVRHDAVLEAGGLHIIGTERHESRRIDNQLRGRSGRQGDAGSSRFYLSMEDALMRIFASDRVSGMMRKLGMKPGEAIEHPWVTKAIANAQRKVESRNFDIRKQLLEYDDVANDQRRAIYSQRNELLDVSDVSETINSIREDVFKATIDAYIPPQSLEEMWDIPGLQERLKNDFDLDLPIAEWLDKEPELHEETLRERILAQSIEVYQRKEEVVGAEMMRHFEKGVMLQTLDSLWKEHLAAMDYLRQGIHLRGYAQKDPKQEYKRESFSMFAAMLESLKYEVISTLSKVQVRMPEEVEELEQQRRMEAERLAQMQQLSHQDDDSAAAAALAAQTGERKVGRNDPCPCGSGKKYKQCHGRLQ
Assay [3] deals with T2, Ubiquitin-activating enzyme e1, putative (Leishmania donovani (strain BPK282A1)) (UniProt E9BSI1).
T2 sequence (whole entry): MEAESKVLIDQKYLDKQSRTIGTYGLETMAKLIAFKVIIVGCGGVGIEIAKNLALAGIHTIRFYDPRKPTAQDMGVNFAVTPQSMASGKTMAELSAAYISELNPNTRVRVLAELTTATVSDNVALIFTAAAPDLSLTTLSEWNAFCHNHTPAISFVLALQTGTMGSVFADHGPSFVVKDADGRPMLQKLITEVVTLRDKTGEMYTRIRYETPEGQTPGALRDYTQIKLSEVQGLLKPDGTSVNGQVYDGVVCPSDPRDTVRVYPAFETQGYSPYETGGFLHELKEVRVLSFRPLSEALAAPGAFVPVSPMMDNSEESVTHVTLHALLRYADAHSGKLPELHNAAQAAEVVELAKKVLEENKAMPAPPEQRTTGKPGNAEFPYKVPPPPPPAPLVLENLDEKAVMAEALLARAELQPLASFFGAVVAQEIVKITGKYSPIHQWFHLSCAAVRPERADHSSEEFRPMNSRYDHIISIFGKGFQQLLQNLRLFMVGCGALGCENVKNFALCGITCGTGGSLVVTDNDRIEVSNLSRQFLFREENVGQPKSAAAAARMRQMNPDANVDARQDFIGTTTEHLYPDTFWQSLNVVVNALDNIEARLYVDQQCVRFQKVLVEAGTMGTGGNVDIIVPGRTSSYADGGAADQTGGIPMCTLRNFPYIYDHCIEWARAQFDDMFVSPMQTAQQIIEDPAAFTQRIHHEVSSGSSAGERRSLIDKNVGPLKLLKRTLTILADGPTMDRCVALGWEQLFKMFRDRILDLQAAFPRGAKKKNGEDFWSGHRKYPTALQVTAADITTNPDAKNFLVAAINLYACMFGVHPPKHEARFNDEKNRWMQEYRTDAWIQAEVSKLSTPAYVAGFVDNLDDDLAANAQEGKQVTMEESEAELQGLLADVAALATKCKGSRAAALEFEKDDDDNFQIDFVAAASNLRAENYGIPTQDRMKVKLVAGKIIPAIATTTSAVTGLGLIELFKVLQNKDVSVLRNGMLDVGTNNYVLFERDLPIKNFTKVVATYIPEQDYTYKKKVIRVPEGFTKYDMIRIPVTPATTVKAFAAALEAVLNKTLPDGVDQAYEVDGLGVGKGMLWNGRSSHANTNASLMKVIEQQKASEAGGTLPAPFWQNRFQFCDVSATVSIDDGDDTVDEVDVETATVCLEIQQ
Nature of the assay: Leishmania donovani Ubiquitin Activating Enzyme (LdE1). The class given is functional. Also on record: scale not given: direction of the effect not stated beside the values. To be noted: 30 µM.

Assay [4] addresses Sialic acid-binding Ig-like lectin 9 (Homo sapiens) (UniProt Q9Y336). Nature of the assay: Hs-Siglec9 ALPHAscreen SOP 20170721. More on the design: scale not given: direction of the effect not stated beside the values. To be noted: 10 µM.
In a further assay the test system is Trypanosoma cruzi. As to the kind of experiment: Trypanosoma cruzi phosphomannomutase and mannose-1-phosphate guanylyltransferase assay. The class given is functional. Also on record: scale not given: direction of the effect not stated beside the values. The following applies: 10 µM.
The target of assay [5] is T3, Arginase-2, mitochondrial (Homo sapiens) (UniProt P78540).
T3 sequence (whole entry): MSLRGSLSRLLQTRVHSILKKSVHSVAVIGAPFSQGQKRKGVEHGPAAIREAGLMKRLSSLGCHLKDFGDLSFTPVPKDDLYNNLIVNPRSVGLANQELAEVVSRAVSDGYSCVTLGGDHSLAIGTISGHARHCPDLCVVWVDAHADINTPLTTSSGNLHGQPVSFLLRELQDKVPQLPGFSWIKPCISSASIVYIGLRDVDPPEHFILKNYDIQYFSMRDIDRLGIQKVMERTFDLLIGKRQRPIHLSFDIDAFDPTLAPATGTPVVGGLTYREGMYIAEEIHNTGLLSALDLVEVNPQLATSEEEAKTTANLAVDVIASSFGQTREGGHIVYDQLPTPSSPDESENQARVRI
Nature of the assay: in vitro enzyme assay to detect the production of urea directly proportional to the activity of Arginase II. The class given is functional. More on the design: scale not given: in the data most compounds retested in dose-response had high values. The following applies: 33.3 µM.

Assay [6] has as its target T4, Proteasome subunit beta (Trypanosoma cruzi) (UniProt O96673).
T4 sequence (whole entry): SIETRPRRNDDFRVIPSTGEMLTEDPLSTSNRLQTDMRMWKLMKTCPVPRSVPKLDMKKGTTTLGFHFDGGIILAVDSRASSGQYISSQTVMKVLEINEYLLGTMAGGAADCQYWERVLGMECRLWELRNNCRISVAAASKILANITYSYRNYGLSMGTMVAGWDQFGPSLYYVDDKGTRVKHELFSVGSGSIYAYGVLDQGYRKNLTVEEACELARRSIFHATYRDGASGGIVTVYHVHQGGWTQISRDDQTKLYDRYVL
Nature of the assay: Trypanosoma cruzi proteasome chymotrypsin-like activity (TcProtChymo) assay. The class given is functional. The following applies: 9.37 µM. Also on record: scale not given: in the data most compounds retested in dose-response had high values.

The species entered for the next assay is Homo sapiens. As to the kind of experiment: To identify inhibition of the IFN signalling (Jak-Stat) pathway via expression of an eGFP reporter gene under the control of an IFN-stimulated response element (ISRE) containing MxA promoter. It is filed as functional. More on the design: scale not given: direction of the effect not stated beside the values. To be noted: 30 µM.

Assay [7] addresses T5, Tyrosyl-tRNA synthetase, putative (Trypanosoma cruzi (strain CL Brener)) (UniProt Q4DSP6).
T5 sequence (whole entry): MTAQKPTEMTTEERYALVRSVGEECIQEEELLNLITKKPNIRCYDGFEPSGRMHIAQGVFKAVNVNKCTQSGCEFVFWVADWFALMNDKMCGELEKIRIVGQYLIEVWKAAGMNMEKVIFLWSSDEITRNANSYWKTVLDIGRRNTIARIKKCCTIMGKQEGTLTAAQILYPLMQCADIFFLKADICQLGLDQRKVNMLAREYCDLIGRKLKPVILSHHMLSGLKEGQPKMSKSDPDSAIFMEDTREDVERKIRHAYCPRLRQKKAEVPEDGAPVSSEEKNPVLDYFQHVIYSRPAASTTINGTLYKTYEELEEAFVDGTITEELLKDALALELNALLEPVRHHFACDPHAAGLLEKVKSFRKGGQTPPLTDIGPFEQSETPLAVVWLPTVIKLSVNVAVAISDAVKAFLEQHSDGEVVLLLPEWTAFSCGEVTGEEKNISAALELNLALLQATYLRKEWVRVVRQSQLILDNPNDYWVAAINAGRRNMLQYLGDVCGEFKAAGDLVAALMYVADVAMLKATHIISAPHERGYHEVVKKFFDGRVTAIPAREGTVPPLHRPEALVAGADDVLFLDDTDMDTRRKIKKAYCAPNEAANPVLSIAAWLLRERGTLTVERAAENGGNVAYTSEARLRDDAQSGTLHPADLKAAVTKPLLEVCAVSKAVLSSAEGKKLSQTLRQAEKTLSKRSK
As to the kind of experiment: Trypanosoma cruzi tyrosyl tRNA synthetase (TcYRS) _High Tyrosine SOP. It is filed as functional. More on the design: scale not given: in the data most compounds retested in dose-response had high values. The following applies: 30 µM.

Assay [8] deals with T5, Tyrosyl-tRNA synthetase, putative (Trypanosoma cruzi (strain CL Brener)). Nature of the assay: Trypanosoma cruzi tyrosyl tRNA synthetase (TcYRS) SOP. It is filed as functional. More on the design: scale not given: direction of the effect not stated beside the values. The following applies: 30 µM.
The target of assay [9] is Chromo domain-containing protein 1 (Saccharomyces cerevisiae (strain ATCC 204508 / S288c) (Baker's yeast)) (UniProt P32657). Nature of the assay: ScCHD-1 Enzyme Inhibition Assay. The class given is functional. Also on record: scale not given: in the data most compounds retested in dose-response had high values. The following applies: 30 µM.
Chromo domain-containing protein 1 (Saccharomyces cerevisiae (strain ATCC 204508 / S288c) (Baker's yeast)), sequence (P32657 whole entry, the tested form may be a part): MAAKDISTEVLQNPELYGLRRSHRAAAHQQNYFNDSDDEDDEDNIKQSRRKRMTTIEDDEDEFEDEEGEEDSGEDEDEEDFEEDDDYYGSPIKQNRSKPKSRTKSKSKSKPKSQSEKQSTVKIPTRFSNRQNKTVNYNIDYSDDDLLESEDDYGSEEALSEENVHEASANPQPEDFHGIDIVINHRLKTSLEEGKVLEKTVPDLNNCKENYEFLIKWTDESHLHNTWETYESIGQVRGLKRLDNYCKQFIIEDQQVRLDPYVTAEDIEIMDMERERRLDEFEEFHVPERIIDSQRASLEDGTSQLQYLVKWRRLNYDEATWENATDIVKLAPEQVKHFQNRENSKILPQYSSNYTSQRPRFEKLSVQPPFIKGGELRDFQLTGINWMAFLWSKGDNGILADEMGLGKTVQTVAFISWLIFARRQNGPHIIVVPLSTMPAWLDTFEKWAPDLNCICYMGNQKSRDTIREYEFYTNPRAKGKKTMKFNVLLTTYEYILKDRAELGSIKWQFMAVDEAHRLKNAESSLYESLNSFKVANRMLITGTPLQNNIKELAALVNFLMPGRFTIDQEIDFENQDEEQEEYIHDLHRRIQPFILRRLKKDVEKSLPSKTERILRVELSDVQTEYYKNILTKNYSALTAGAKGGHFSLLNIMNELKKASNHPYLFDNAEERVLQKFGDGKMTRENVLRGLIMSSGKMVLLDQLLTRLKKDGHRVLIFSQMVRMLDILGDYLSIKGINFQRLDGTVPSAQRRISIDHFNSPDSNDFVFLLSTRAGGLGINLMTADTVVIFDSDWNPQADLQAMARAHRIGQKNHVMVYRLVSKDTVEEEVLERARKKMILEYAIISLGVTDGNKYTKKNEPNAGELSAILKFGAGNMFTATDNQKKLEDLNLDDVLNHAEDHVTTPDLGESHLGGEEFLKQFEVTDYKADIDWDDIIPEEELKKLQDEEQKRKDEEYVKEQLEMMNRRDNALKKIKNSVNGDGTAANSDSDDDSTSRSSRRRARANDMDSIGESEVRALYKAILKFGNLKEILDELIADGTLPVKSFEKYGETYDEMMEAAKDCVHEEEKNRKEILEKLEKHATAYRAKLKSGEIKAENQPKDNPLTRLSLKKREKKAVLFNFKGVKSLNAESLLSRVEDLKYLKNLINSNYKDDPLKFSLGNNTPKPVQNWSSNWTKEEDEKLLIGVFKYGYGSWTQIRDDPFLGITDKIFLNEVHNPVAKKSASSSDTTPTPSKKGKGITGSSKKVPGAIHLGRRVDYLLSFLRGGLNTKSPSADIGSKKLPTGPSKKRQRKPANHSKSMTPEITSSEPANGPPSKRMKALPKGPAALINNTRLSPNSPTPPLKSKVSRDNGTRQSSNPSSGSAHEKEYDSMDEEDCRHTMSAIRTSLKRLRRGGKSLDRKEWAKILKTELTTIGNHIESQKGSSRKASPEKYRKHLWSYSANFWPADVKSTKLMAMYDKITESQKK

Sialic acid-binding Ig-like lectin 9 (Homo sapiens), sequence (Q9Y336 whole entry): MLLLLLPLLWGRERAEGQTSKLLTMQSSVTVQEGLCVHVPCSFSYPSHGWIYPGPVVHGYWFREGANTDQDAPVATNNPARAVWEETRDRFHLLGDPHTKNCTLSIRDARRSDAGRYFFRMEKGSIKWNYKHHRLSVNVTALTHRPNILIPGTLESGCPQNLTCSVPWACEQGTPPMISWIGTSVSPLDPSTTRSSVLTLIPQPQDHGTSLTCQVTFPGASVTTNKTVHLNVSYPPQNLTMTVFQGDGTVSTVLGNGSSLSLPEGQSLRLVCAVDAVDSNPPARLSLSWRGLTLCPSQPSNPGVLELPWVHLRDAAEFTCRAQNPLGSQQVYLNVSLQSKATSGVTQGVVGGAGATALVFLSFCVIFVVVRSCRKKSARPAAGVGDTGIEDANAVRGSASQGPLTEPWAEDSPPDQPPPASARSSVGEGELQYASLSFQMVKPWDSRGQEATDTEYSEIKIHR

Regarding `Cc1nn(C)c(C)c1CCn1cncc1-c1ccc2c(c1)CC(C)N2C` (stereo not given), the PXC50 is 4.19 in assay [1] (BOTTOM 5.604710013, HILLSLOPE 1.073782549, MAX_EFFECT 50.43327556, TOP 78.0664514); less than 4 in assay [1] (MAX_EFFECT 34.22818792); less than 4 in assay [1] (MAX_EFFECT 37.5); less than 4 in assay [1] (MAX_EFFECT 42.63038549); less than 4 in assay [1] (MAX_EFFECT 45.23364486).

Turning to `NC[C@H]1CC[C@H](C(NC(=O)c2cccc(F)c2)c2ccccn2)CC1` (stereo not given in full), the PXC50 in assay [1] (MAX_EFFECT 33.33333333), in assay [1] (MAX_EFFECT 43.95393474), in [1] (MAX_EFFECT 49.10394265), in assay [1] (MAX_EFFECT 49.8349835) and in assay [1] (MAX_EFFECT 55.07246377) was less than 4 each time. Also, the Percent Effect is 0.535% in [2]; 12% in assay [3]; -8.09% in assay [4]; 6.51% in the assay on Trypanosoma cruzi; -0.443% in [5]; 9.36% in assay [6]. The Percent Effect was 8.62% in the assay listed under Homo sapiens, 31.8% in assay [7], 45% in [8] and -26.3% in assay [9].

For `CS(=O)(=O)N1CCN(c2ccc3ccc(C(=O)NC4CC4)cn23)CC1`, the PXC50 in assay [1] (BOTTOM 0.676888483, HILLSLOPE 1.632295337, MAX_EFFECT 62.22222222, TOP 67.77025413) came out at 4.71; in assay [1] (BOTTOM 0.960464126, HILLSLOPE 4.237364112, MAX_EFFECT 56.37583893, TOP 52.03393569), 4.89; in assay [1] (BOTTOM 1.708048652, HILLSLOPE 3.091987727, MAX_EFFECT 59.02777778, TOP 55.32905726) it was 4.97; in assay [1] (BOTTOM 3.037239637, HILLSLOPE 2.011804467, MAX_EFFECT 63.24110672, TOP 62.63598189) it was 4.98; in [1] (BOTTOM -1.02344126, HILLSLOPE 1.263595064, MAX_EFFECT 66.72443674, TOP 100.0) it was 4.26.
